The list is not random: actives were taken first. Their share in the collection is about 13%.
miR-21 reporter: qHTS Assay for Modulators of miRNAs and/orActivators of miR-21; HeLa miR-21 FLuc reporter, luciferase, 48 h; 340,000 tested, under 10 active; Potency, µM (doses to about 38.3 µM), most hits filed as activators;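 note: miR-21 action dims this reporter so a rising signal means less miR-21 action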
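HeLa miR-21-FLuc reporter line, endogenous miR-21; 2000 cells/well in DMEM/10% FBS; compound titration up to ~40uM final, 48 h, 37 degree Celsius; luciferase detection reagent, 15 min lysis, CCD luminescence.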
ALDH1A1 block: qHTS Assay for Inhibitors of Aldehyde Dehydrogenase 1 (ALDH1A1); Aldehyde dehydrogenase 1A1 (Homo sapiens), P00352; Purified ALDH1A1, NADH fluorescence, propionaldehyde substrate; Potency, µM (titrated, usually from 75.3 µM), usual class: inhibitors; 7.3% of 220,000 active; AID 1030, 2008; active = well fitted inhibition curve with a large enough effect, not every such curve was filed as active; inconclusive = small, poorly fitted or top-dose-only effect, or another doubt; inactive = no such curve, though single readings can be large or run the other way
Target sequence (P00352 whole entry, looked up): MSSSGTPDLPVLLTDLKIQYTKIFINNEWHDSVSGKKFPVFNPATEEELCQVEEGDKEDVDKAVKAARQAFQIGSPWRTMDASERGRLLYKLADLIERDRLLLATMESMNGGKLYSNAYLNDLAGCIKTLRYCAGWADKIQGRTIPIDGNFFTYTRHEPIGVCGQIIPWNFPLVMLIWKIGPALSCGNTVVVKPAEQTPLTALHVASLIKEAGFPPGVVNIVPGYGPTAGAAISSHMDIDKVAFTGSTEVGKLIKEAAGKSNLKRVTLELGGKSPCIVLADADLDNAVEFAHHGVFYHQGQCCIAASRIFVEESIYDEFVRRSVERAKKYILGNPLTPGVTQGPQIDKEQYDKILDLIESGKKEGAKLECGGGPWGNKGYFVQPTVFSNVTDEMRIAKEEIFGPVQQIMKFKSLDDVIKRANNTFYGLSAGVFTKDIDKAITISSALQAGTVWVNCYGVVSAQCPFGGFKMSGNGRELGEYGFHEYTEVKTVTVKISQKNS
KDM4E inh: qHTS Assay for Inhibitors of Human Jumonji Domain Containing 2E (JMJD2E) | JMJD2E catalytic domain, FDH-coupled NADH fluorescence (FDH is formaldehyde dehydrogenase) | Potency, µM (titrated, usually from 57.1 µM), actives largely listed as inhibitors | 1.6% of 230,000 active; active = well fitted inhibition curve with a large enough effect, not every such curve was filed as active; inconclusive = small, poorly fitted or top-dose-only effect, or another doubt; inactive = no such curve, though single readings can be large or run the other way; note: nearly all actives have a fitted effect of over 50% in size
G9a block: qHTS Assay for Inhibitors of Histone Lysine Methyltransferase G9a. G9a H3K9 monomethylation, AlphaScreen, 2 h. Potency, µM (series often up to 102 µM), actives largely listed as inhibitors. 8.8% of 350,000 active; note: nearly all actives have a fitted effect of over 75% in size
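Quantitative HTS format: methyltransferase activity on a biotin-tagged H3K9 peptide is measured by AlphaScreen, using a rabbit anti-monomethyl-H3K9 antibody with streptavidin donor and anti-IgG acceptor beads. Final levels are 20 nM enzyme, 500 nM peptide, 20 uM SAM; 2 h RT.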
Sfp PPTase inh: qHTS Assay for Inhibitors of Bacillus subtilis Sfp phosphopantetheinyl transferase (PPTase); 4'-phosphopantetheinyl transferase ffp (Bacillus subtilis), Q9F4F7; Biochemical Sfp PPTase activity, qHTS; Potency, µM, actives largely listed as inhibitors; 3.5% of 310,000 active;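 note: the enzyme is Sfp with the accession as filed and its product quenches rhodamine fluorescence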
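Step 1, compound plus 15 nM Sfp-PPTase, 15 min, room temperature. Step 2, add rhodamine-CoA (5 uM) and BHQ-2-YbbR (12.5 uM). Step 3, read 525/598 nm fluorescence at 0 and 30 min.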
LMNA splice mod: qHTS Assay for Modulators of Lamin A Splicing; Potency, µM (top dose mostly 46.1 µM), actives largely listed as inhibitors; 0.01% of 200,000 active; AID 1487, 2009; HeLa LMNA splicing GFP/RFP minigene ratio, 48 h; active = well fitted inhibition curve with a large enough effect in the signal ratio, with a control signal flat, not every such curve was filed as active; inconclusive = small, poorly fitted or top-dose-only effect, or effect the other way, or a change in a side signal; the % refers to the signal ratio
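S3 HeLa cells stably expressing lamin A-EGFP splicing minigene plus DsRed2, 600 cells/well, 48 h compound exposure at 37C. Laser-scanning cytometry; analysed as GFP (500-530 nm)/RFP (575-640 nm) total intensity ratio; 0.5% DMSO vehicle.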
A number is an active result; - = inactive; ? = inconclusive; . = not tested or not shown; [ ] = remark or other dose. Unless noted, calls come from the whole dose curve; as a rule, active = well fitted curve in the direction sought with a large enough effect; inconclusive = small, poorly fitted or top-dose-only effect, or another doubt; inactive = no such curve, though single readings can be large; an effect the other way counts as inactive or inconclusive.

SMILES	miR-21 reporter	ALDH1A1 block	KDM4E inh	G9a block	Sfp PPTase inh	LMNA splice mod
O=C(NC(c1ccccc1)c1cc(Cl)c2cccnc2c1O)c1cccnc1 (stereo not given)	?	-	-	-	-	-
Cc1noc(C)c1C(=O)OC(C)C(=O)Nc1ccc(C(N)=O)cc1 (stereo not given)	.	.	.	-[12.7 µM]	.	.
CCc1ccc2[nH]c(=O)c(C(c3nnnn3Cc3ccccc3)N3CCOCC3)cc2c1 (stereo not given)	-	-	?	-	-	-
CCCN(C(=O)c1sc2nc3n(c(=O)c2c1C)CCCC3)c1ccccc1C	-	.	.	?	.	?
O=C(O)c1cccc(N/N=C/C2=C(Cl)c3cc(Cl)ccc3SC2)c1	-	20µM	-	50µM	-	?
O=C(Nc1ccc(F)cc1)/C(=C1/CCCCCN1)[N+](=O)[O-]	-	.	-	.	-	.
COc1ccc(NS(=O)(=O)c2ccc(NC(=S)NC(=O)c3cccnc3)cc2)nn1	-	15µM	-	28.2µM	-	.
CCOc1ccc(Nc2ccc(S(=O)(=O)N3CCN(C)CC3)cc2[N+](=O)[O-])cc1OCC	.	.	.	-[12.7 µM]	.	.
O=[N+]([O-])c1ccccc1-c1ccc(C(=S)N2CCCC2)o1	-	2.2µM	25µM	10µM	7.9µM	-
Cc1ccc(S(=O)(=O)n2nnc3ccccc32)c(C)c1C	-	?	-	50µM	-	-
Cc1nc(CC(=O)Nc2ccc(N(C)C)cc2)cs1	-	.	.	14µM	.	.
Cc1ccc(C)c(NC(=O)CCN2CCCCC2)c1	-	.	.	-[0.501 µM]	-	.
COc1ccc(-c2nnc3sc(CN4C(=O)c5ccccc5C4=O)nn23)cc1	-	?	-	35µM	-	-
COc1ccc(CCNC(=O)/C=C/c2ccco2)cc1OC	-	.	.	14µM	45µM	.
CC(=O)c1ccc2c3c(cccc13)C(=O)N(c1c(C)nn(C)c1C)C2=O	-	?	-	10µM	-	-
COc1ccc(N=Nc2nc(-c3ccccc3)c(-c3ccccc3)[nH]2)cc1	-	-	-	15.8µM	-	?
O=C(CSc1nnc(-c2ccncc2)n1Cc1ccco1)Nc1nc(-c2ccccc2)cs1	-	-	-	28µM	-	?
CS/C(N)=N/N=C/c1ccc([N+](=O)[O-])cc1	-	?	?	.	79µM	-
Cc1ccnc(NC(c2cccc(O)c2)c2ccc3ccc(C)nc3c2O)c1 (stereo not given)	-	.	.	11µM	.	.
COc1cccc(C(C2=C(O)CC(C)(C)CC2=O)C2C(=O)CC(C)(C)CC2=O)c1 (stereo not given)	-	-	-	44.7µM	-	-
O=C(O)C1Cc2[nH]cnc2C(c2ccccc2O)N1 (stereo not given)	-	-	32µM	-	79µM	?
CCC(C)[C@H](NC(=O)N1CC(=O)Nc2ccccc21)C(=O)NC(C)CCc1ccccc1 (stereo not given in full)	-	.	.	?	-	.
CCOC(=O)C1=C(N)Oc2ccc(Br)cc2C1C(C#N)C(=O)OCC (stereo not given)	.	16µM	.	-	-	.
COc1ccc(NC(=O)C2CCN(S(=O)(=O)c3cccc4cccnc34)CC2)cc1	-	?	-	?	-	?
COc1cccc(/C=C2/C(=O)NN(c3ccc(F)cc3)C2=O)c1	-	.	.	45µM	?	.
SMILES	miR-21 reporter	ALDH1A1 block	KDM4E inh	G9a block	Sfp PPTase inh	LMNA splice mod
CC(NC(=O)C(C)N1CCN(Cc2ccccc2)CC1)c1ccccc1 (stereo not given)	-	.	.	-	-	.
Fc1ccc(-n2ncc3c(Nc4cccc(Cl)c4)ncnc32)cc1	-	.	.	-	.	?
COCCN(C(=O)COC(=O)c1cc2c(s1)CCC2)c1c(N)n(Cc2ccccc2)c(=O)[nH]c1=O	.	.	.	10µM	.	.
CCOc1cc(/C=C2/SC(=S)N(C)C2=O)ccc1Oc1ccc([N+](=O)[O-])cc1[N+](=O)[O-]	-	0.398µM	-	-	-	-
O=C(c1ccc2c(c1)OCO2)N(Cc1ccco1)C1(C(=O)NC2CCCCC2)CCCCC1	-	-	-	79.4µM	-	-
CCOc1cc(CNCCCN2CCOCC2)cc(Br)c1OCc1ccccc1Cl	?	-	-	?	-	.
CC(O)CNCc1ccccc1C(F)(F)F (stereo not given)	-	-	-	-	-	.
C=CCNC(=O)CSc1nnc(-c2ccccn2)n1Cc1ccccc1	-	35µM	-	-	-	.
CCOc1ccc(N(CC(=O)Nc2ccccc2CC)S(=O)(=O)c2c(C)[nH]c(=O)[nH]c2=O)cc1	-	.	.	-	.	.
CC1=NN(C(N)=S)C(=O)C1N=Nc1cccc2ccccc12 (stereo not given)	-	14.1µM	-	.	-	?
Cc1ccc(-n2nc3ccc(N)cc3n2)cc1Cl	-	.	.	45µM	-	.
CCN(C(=O)CSc1nnc2c3ccccc3n(CC)c2n1)C1CCS(=O)(=O)C1 (stereo not given)	-	-	-	79µM	-	-
O=C(COc1coc(CN2CCN(c3cccc(Cl)c3)CC2)cc1=O)NC1CCCC1	.	.	.	-	.	.
O=C(CCCCCn1c(=O)c2sccc2n(CC(=O)Nc2ccccc2F)c1=O)NCc1ccc2c(c1)OCO2	-	.	.	-	.	.
CC(=O)Oc1ccccc1N(C(C)=O)S(=O)(=O)c1ccc2ccccc2c1	-	-	-	-	-	.
CC(C)(C)C(=O)NC(=S)Nc1sc2c(c1C(N)=O)CCC2	-	2µM	-	5.6µM	45µM	?
Cc1ccc(CNCCNCCO)s1	-	-	-	40µM	-	-
Cc1oncc1C(=O)N1CCCC(CO)(Cc2ccc(F)cc2F)C1 (stereo not given)	-	.	.	-	-	.
CCC/C=C(\CCC)C(NC(=O)OCC(C)C)c1ccccc1 (stereo not given)	.	-	-	.	-	.
O=C(O)c1cccc(Cn2c(Cl)c(/C=N/Nc3ccccc3)sc2=O)c1	-	22µM	-	13µM	8.9µM	.
CCN(CC)c1nc2ccccc2c(N)c1-c1ccccc1	-	14µM	-	2.8µM	79µM	-
Nc1ccc2c(c1)C(=O)N(CC1CCCO1)C2=O (stereo not given)	-	8.9µM	-	?	-	-
CCN(CC)c1ccc(C(NC(C)=O)NC(C)=O)cc1	-	14.1µM	-	-	-	-
Cc1sc2c(c1C)c(=O)n(CCc1ccccc1)c(=O)n2Cc1ccc(F)cc1	-	.	.	-	.	.
CCO/C=C1/C(=O)N(CC)c2ccccc21	-	?	?	?	-	-
